PubChem BioAssay (NCI)
Compounds without any hit were thinned out: in the full panel of roughly 83,000, 20% have a hit.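 In brief: 96-well plates, 48 h treatment, single concentration, percent growth endpoint.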 Active and inactive are the calls of the source. Rule for the calls: active = growth percent below 10; inactive = the rest.

Experiments:
Experiment in all cases: NCI-60 one-dose screen, 48 h (100 = growth as untreated, 0 = no growth, -100 = all killed)
NCI-H226 lung = settings: 10 µM
NCI-H322M lung = settings: 10 µM
HOP-62 NSCLC = settings: 10 µM
NCI-H522 lung = settings: 10 µM
COLO 205 colon = settings: 10 µM
DU-145 prostate = settings: 10 µM
SF-268 CNS = settings: 10 µM
SF-295 CNS = settings: 10 µM
SF-539 CNS = settings: 10 µM
M14 melanoma = settings: 10 µM
HCT-15 colon = settings: 10 µM
SNB-75 CNS = settings: 10 µM
SNB-19 CNS = settings: 10 µM
U251 CNS = settings: 10 µM
PC-3 prostate = settings: 10 µM
SK-MEL-5 melanoma = settings: 10 µM
UACC-62 melanoma = settings: 10 µM
SK-MEL-28 melanoma = settings: 10 µM
SK-MEL-2 melanoma = settings: 10 µM
HL-60(TB) leukemia = settings: 10 µM unless noted

Measured: growth

C[C@H]1[C@@H](CC(=O)N[C@@H](Cc2coc3ccccc23)B(O)O)O[C@@H]2OC3(C)CC[C@H]4[C@H](C)CC[C@@H]1[C@@]24OO3
inactive: NCI-H322M lung 19.6% | DU-145 prostate 21.6% | SF-268 CNS 20.4% | SNB-19 CNS 26%
active: NCI-H226 lung -28.1% | HOP-62 NSCLC -17.3% | NCI-H522 lung -74.5% | COLO 205 colon -49.2% | SF-295 CNS -88.8% | SF-539 CNS -96.4% | M14 melanoma -44% | HCT-15 colon -62.3% | SNB-75 CNS -19.3% | U251 CNS -14.3% | PC-3 prostate -25.6% | SK-MEL-5 melanoma -97.2% | UACC-62 melanoma -90.8% | SK-MEL-28 melanoma -49.4% | SK-MEL-2 melanoma -53.6%

C=CCN=C([Se])NC(=O)c1ccc2c(c1)OCO2
inactive: NCI-H226 lung 119% | NCI-H322M lung 14.8% | HOP-62 NSCLC 26.9% | NCI-H522 lung 105% | COLO 205 colon 122% | DU-145 prostate 101% | SF-268 CNS 110% | SF-295 CNS 13.7% | SF-539 CNS 67.3% | M14 melanoma 86.8% | HCT-15 colon 97.1% | SNB-75 CNS 26% | SNB-19 CNS 39.2% | U251 CNS 36.2% | PC-3 prostate 40.1% | SK-MEL-5 melanoma 90.8% | UACC-62 melanoma 97.9% | SK-MEL-28 melanoma 111% | SK-MEL-2 melanoma 143% | HL-60(TB) leukemia 106%

CC1=C(C=O)C2=C(C)C3(CC3)[C@@](C)(O)C(=O)C2=C1
inactive: NCI-H226 lung 45.9% | NCI-H322M lung 67.2% | HOP-62 NSCLC 37.5% | COLO 205 colon 30.4% | SF-268 CNS 36.2% | SF-295 CNS 70.5% | M14 melanoma 13.6% | SNB-75 CNS 16.5% | SNB-19 CNS 54.5% | PC-3 prostate 26.1% | UACC-62 melanoma 49.3% | SK-MEL-28 melanoma 23.3%
active: NCI-H522 lung -76.5% | DU-145 prostate 8.41% | SF-539 CNS -47.8% | HCT-15 colon -29.3% | U251 CNS -43.9% | SK-MEL-5 melanoma -91.5% | SK-MEL-2 melanoma 8.32%

O=C(/C=C/c1ccc(Cl)cc1Cl)c1nc2ccccc2n1Cc1ccc(Br)cc1
inactive: NCI-H226 lung 55.7% | NCI-H322M lung 84.4% | HOP-62 NSCLC 94.8% | NCI-H522 lung 88.2% | COLO 205 colon 100% | DU-145 prostate 83.9% | SF-268 CNS 81% | SF-295 CNS 79.4% | SF-539 CNS 84% | M14 melanoma 78.4% | HCT-15 colon 46.6% | SNB-75 CNS 50.4% | SNB-19 CNS 74.8% | U251 CNS 45% | PC-3 prostate 67.1% | SK-MEL-5 melanoma 85% | UACC-62 melanoma 60.7% | SK-MEL-28 melanoma 89.5% | SK-MEL-2 melanoma 97.2% | HL-60(TB) leukemia 60%

C[C@H]1[C@H](OC(=O)CCC(=O)N(CCCc2cn(-c3ccc([N+](=O)[O-])cc3)nn2)CCNc2ccnc3cc(Cl)ccc23)O[C@@H]2OC3(C)CC[C@H]4[C@H](C)CC[C@@H]1[C@@]24OO3
inactive: NCI-H226 lung 61.6% | NCI-H322M lung 81.5% | HOP-62 NSCLC 69.4% | COLO 205 colon 20.1% | DU-145 prostate 53.8% | SF-268 CNS 59.5% | SF-295 CNS 46.1% | SF-539 CNS 38.1% | M14 melanoma 45.3% | HCT-15 colon 15.8% | SNB-75 CNS 89.2% | SNB-19 CNS 67% | U251 CNS 55.9% | PC-3 prostate 41.2% | SK-MEL-5 melanoma 17.8% | UACC-62 melanoma 39% | SK-MEL-28 melanoma 50.7% | SK-MEL-2 melanoma 26.7%
active: NCI-H522 lung 5.13% | HL-60(TB) leukemia -24.2%

O=C(/C=C/c1cccc(Br)c1)c1nc2ccccc2n1Cc1ccc(F)cc1
active: SF-539 CNS 8.26% | HCT-15 colon -31.6% | U251 CNS -9.29% | HL-60(TB) leukemia 3.12%
inactive: NCI-H226 lung 14.5% | NCI-H322M lung 75.8% | HOP-62 NSCLC 38.3% | NCI-H522 lung 59.4% | COLO 205 colon 79.3% | DU-145 prostate 30.2% | SF-268 CNS 62.6% | SF-295 CNS 62.9% | M14 melanoma 30.7% | SNB-75 CNS 32.9% | SNB-19 CNS 47.1% | PC-3 prostate 23.8% | SK-MEL-5 melanoma 58.3% | UACC-62 melanoma 22.4% | SK-MEL-28 melanoma 50.6% | SK-MEL-2 melanoma 63.9%

O=C(/C=C/c1ccc(Cl)cc1)c1nc2ccccc2n1Cc1ccc(Br)cc1
inactive: NCI-H226 lung 57.4% | NCI-H322M lung 78.8% | HOP-62 NSCLC 65.5% | NCI-H522 lung 76% | COLO 205 colon 93.6% | DU-145 prostate 66.1% | SF-268 CNS 75.3% | SF-295 CNS 73.3% | SF-539 CNS 43.8% | M14 melanoma 65.4% | HCT-15 colon 21.4% | SNB-75 CNS 79.2% | SNB-19 CNS 65.9% | U251 CNS 34.4% | PC-3 prostate 36.6% | SK-MEL-5 melanoma 85% | UACC-62 melanoma 48.6% | SK-MEL-28 melanoma 80.1% | SK-MEL-2 melanoma 83.3% | HL-60(TB) leukemia 35.8%
